Experimental findings from PubChem BioAssay (EPA / NIEHS) are described below.

Activity calls are given as the source filed them. The calls were made as follows: active = hit-call score of the fitted dose curve at least 0.9, where 1 is the maximum; inactive = score below 0.9.

Read-out in this assay: Insulin Like Growth Factor 1 (IGF1), IGF1 (gene 3479)
Kind of assay: LTEA_HepaRG_IGF1: Life Technologies and Expression Analysis (LTEA) Assay for Insulin Like Growth Factor 1 (IGF1) using HepaRG (AID 2283506). The conditions noted are these: mRNA level, 48 h; actives raise or lower the signal. How it is done: LTEA_HepaRG is a cell based, multiplexed-readout assay that uses HepaRG, a human liver cell line, with measurements taken at 48 hours after chemical dosing on a 96-well plate.LTEA_HepaRG_IGF1 is one of 102 assay component(s) measured in the LTEA HepaRG cell culture assay. It is a marker of Cell proliferation, survival, death.Data from the assay component LTEA_HepaRG_IGF1 was analyzed into 1 endpoint. This assay endpoint, LTEA_HepaRG_IGF1, was analyzed with bidirectional fitting relative to DMSO as the negative control and baseline of activity. Using a type of inducible reporter, measures of mRNA induction for gain or loss-of-signal activity can be used to understand regulation of transcription factor activity. To generalize the intended target to other relatable targets, this assay endpoint is annotated to the growth factor intended target family, where the subfamily is insulin-like.
A total of 1060 chemcials from the ToxCast library were tested in eight-point concentration-response experiments. Cell culture and cytotoxicity assays were conducted at Thermo Fisher Scientific's Custom Services facility (Madison, WI). A single lot of human HepaRG cells (Thermo Fisher Scientific, Frederick, MD) was used for the cell culture experiments. 96-well format collagen type I coated plates of human HepaRG cells were prepared using established methods. Briefly, cryopreserved HepaRG cells were thawed, plated at a density of approximately 100,000 cells/well in HepaRG Thaw, Plate, and General Purpose media (HPRG770, Thermo Fisher Scientific), and incubated for 48 hours. 0.5% DMSO was selected as vehicle control to balance the requisite need of DMSO in HepaRG cultures to maintain differentiation (for example, baseline metabolism, proportions of hepatocytes vs. cholangiocytes), while enabling further hepatic receptor pathway activation (for example, PXR and CAR) in response to chemical exposure. 48 hours after plating, the culture medium was replaced with HepaRG Serum-Free Incudtion Media. Cells were exposed to each test chemical in duplicate and maintained in CO2 incubators for another 48 hours. Chemical plates were thawed to room temperature and 200x concentrations of treatment groups were prepared. 8-point conentration-reponse curves were made with the highest exposure at 100 uM, followed by half-log dilutions, all in 0.5% DMSO. Each test plate contained variouse controls, induction positive controls (1mM phenobarbital), cytotoxicity positive controls ([…] aflatoxin B1), vehicle controls (0.5% DMSO), and total lysis controls (0.5% DMSO). Cell morphology images were taken using an Essen IncuCyte FLR automated microscope, with six 96-well plates imaged in about 24 minutes. Images were captured and exported and JPEG files. Spent culture media was transfered to black-well plates for the LDH assay, and remaining media was sorted at -80 C for later use. Cells were treated with RLT buffer and frozen until shipped for gene expression analysis. Total RNA was isolated from the cell suspension in 75 uL of Buffer RLT (Qiagen, Germantown, MD 20874) by Quintiles/Expression Analysis (Durham, NC) using a custom isolation procedure. Total RNA from each plate well was transferred to a preamplification plate. Fluidigm's 96.96 Dynamic ArrayTM (Fluidigm, Amsterdam, the Netherlands) technology was used for gene expression analyses by quantitative reverse transcription polymerase chain reaction (qRT-PCR, performed by Quintiles/Expression Analysis, Durham, NC)89. Standard TaqManTM Assays (Applied Biosystems/ThermoFisher Scientific, Foster City, CA) were used to assess the expression of 93 genes selected based on their selectivity and sensitivity to important hepatic receptors known to be modulated by environmental chemicals; importance in human hepatocyte functionality; and hepatotoxicity. […]
Regarding `COP(=O)(OC)OC(Br)C(Cl)(Cl)Br` (stereo not given), the compound was classed as inactive.

As usually defined, the AC50 is the concentration at which the activity in the assay is half-maximal. Take `COc1cccc(C(=O)NN(C(=O)c2cc(C)cc(C)c2)C(C)(C)C)c1C`: the AC50 is 74.6 µM (active).

Take `CCCOCC(=Nc1ccc(Cl)cc1C(F)(F)F)n1ccnc1`: the AC50 is 12.1 µM (active).

`CCCCSP(=O)(SCCCC)SCCCC`: the AC50 was 65.7 µM (active).

Consider `COP(=O)(OC)C(O)C(Cl)(Cl)Cl` (stereo not given), for which the compound was classed as inactive.

In the case of `CNC(=O)ON=C(SC)C(=O)N(C)C`, the result was inactive.

`CCC(=NOC/C=C/Cl)C1=C(O)CC(C2CCOCC2)CC1=O` (stereo not given): the compound was classed as inactive.

In the case of `S=C1NCCN1`, the outcome was inactive.

For the compound `CCCCOC(=O)c1ccccc1C(=O)O`, the call was inactive.

Take `CCc1cnc(C2=NC(C)(C(C)C)C(=O)N2)c(C(=O)O)c1` (stereo not given): the call was inactive.

For the compound `CN(C)[C@@H]1C(=O)C(C(N)=O)=C(O)[C@@]2(O)C(=O)C3=C(O)c4c(O)cccc4[C@@](C)(O)[C@H]3[C@H](O)[C@@H]12`, the compound was classed as inactive.

For the compound `C=C(C)[C@H]1Cc2c(ccc3c2O[C@@H]2COc4cc(OC)c(OC)cc4[C@@H]2C3=O)O1`, the AC50 is 1.03 µM (active).

Consider `CCc1cccc(C)c1N(C(=O)CCl)C(C)COC` (stereo not given), for which the AC50 is 50 µM (active).

In the case of `C#CCC1=C(C)C(OC(=O)C2C(C=C(C)C)C2(C)C)CC1=O` (stereo not given), the AC50 was 71 µM (active).

For the compound `CC1(C(=O)Nc2ccc(O)c(Cl)c2Cl)CCCCC1`, the result was inactive.

Consider `Cc1ccn2nc(S(=O)(=O)Nc3c(F)cccc3F)nc2n1`, for which the compound was called inactive.

As for `CCOP(=S)(OCC)Oc1ccc([N+](=O)[O-])cc1`, the call was inactive.

As to `CC(C)=CC1C(C(=O)OCN2C(=O)C3=C(CCCC3)C2=O)C1(C)C` (stereo not given), the compound was called inactive.

Turning to `CCCSP(=O)(OCC)SCCC`, the AC50 is 27.7 µM (active).

Regarding `O=[N+]([O-])c1cc(C(F)(F)F)c(Cl)c([N+](=O)[O-])c1Nc1ncc(C(F)(F)F)cc1Cl`, the AC50 is 79.4 µM (active).

Take `C[N+]1(C)CCCCC1`: the call was inactive.

With `CCOP(=O)(NC(C)C)Oc1ccc(SC)c(C)c1` (stereo not given), the AC50 is 50 µM (active).

As to `CSC1=N[C@@](C)(c2ccccc2)C(=O)N1Nc1ccccc1`, the AC50 is 27.6 µM (active).

Consider `CSc1nnc(C(C)(C)C)c(=O)n1N`, for which the compound was classed as inactive.

As to `CCNc1nc(Cl)nc(NC(C)(C)C#N)n1`, the outcome was inactive.

As for `Nc1c(Cl)cc([N+](=O)[O-])cc1Cl`, the compound was classed as inactive.

For `COc1cc(OC)nc(Sc2cccc(Cl)c2C(=O)O)n1`, the compound was classed as inactive.

Consider `CCOP(=S)(Oc1cnc(C(C)(C)C)nc1)OC(C)C` (stereo not given), for which the AC50 was 44.6 µM (active).

With `CSc1nc(NC(C)C)nc(NC(C)C)n1`, the half-maximal activity concentration (AC50) is 20.7 µM (active).

On to `CC[C@H](C)[C@H]1O[C@]2(C=C[C@@H]1C)C[C@@H]1C[C@@H](C/C=C(\C)[C@@H](O[C@H]3C[C@H](OC)[C@@H](O[C@H]4C[C@H](OC)[C@@H](NC)[C@H](C)O4)[C@H](C)O3)[C@@H](C)/C=C/C=C3\CO[C@@H]4[C@H](O)C(C)=C[C@@H](C(=O)O1)[C@]34O)O2`, for which the AC50 was 27.7 µM (active).

Regarding `CCCCOC(=O)[C@@H](C)Oc1ccc(Oc2ccc(C#N)cc2F)cc1`, the call was inactive.

On to `CCCSP(=O)(OCC)Oc1ccc(Br)cc1Cl` (stereo not given), for which the result was inactive.

Consider `Cc1cc(C2CC2)nc(Nc2ccccc2)n1`, for which the compound was called inactive.

Regarding `C[Si](Cn1cncn1)(c1ccc(F)cc1)c1ccc(F)cc1`, the AC50 is 50 µM (active).

`CCC(CC)Nc1c([N+](=O)[O-])cc(C)c(C)c1[N+](=O)[O-]`: the AC50 is 61.1 µM (active).

On to `CCOC(=O)CC(SP(=O)(OC)OC)C(=O)OCC` (stereo not given), for which the compound was classed as inactive.

In the case of `CN(C)C(=O)Nc1cccc(C(F)(F)F)c1`, the compound was called inactive.

Consider `CC1=NNC(=O)N(/N=C/c2cccnc2)C1`, for which the outcome was inactive.

Turning to `CC(C)N(C(=O)SCC(Cl)=C(Cl)Cl)C(C)C`, the call was inactive.

For the compound `CC(COc1ccc(Oc2ccccc2)cc1)Oc1ccccn1` (stereo not given), the AC50 was 32.8 µM (active).
